# Test results from ChEMBL document CHEMBL4513216, “Probing the Open Global Health Chemical Diversity Library for Multistage-Active Starting Points for Next-Generation Antimalarials” (ACS Infect Dis, 2020).
# Out of some 69,000 compounds screened, about 8,600 (12%) showed an effect of 50% or more. What follows is part of a selection rich in strong results, with near analogues and random picks from the rest.
# System: Plasmodium berghei
# Experiment: Screen against P. berghei liver stage (PbLuc), transformed with Luciferase, at 10uM
# Assay type: functional, HepG2
# Settings: tested at 10 uM
row,Structure (SMILES),INHIBITION
1,COc1cccc(CC(=O)N2CCc3ncnc(NCCO)c3CC2)c1,64%
2,c1cnn(CC2CCCN2c2ncnc3ccsc23)c1 (stereo not given),57.8%
3,Cc1cc(C)n(CC2CCCN2C(=O)c2ccc3c(c2)OCCO3)n1 (stereo not given),15.2%
4,CC1CCN(c2nc3cn(-c4ccc(F)cc4)c(=O)c-3c[nH]2)CC1,24.2%
5,CN(C)c1ccccc1C(=O)N1CCOC2(CNCCOC2)C1 (stereo not given),8.53%
6,Cc1nc(C2CCCN2C(=O)CCc2ccccc2)ncc1C(N)=O (stereo not given),18.3%
7,O=C(N1CCCC1)N1CCC2(CC1)COCCN(Cc1cccnc1)C2,41.6%
8,c1cnc(-c2nc(CN3CCCC(N4CCCC4)C3)cs2)nc1 (stereo not given),-16.817%
9,CN(C)CCN1C(=O)CCC12CCCN(C(=O)c1cccnc1)CC2 (stereo not given),-38.1%
10,CCOCCCn1c(NC(=O)c2cnc(C)cn2)nc2ccccc21,-96.9%
11,CCOC1CCN(C(=O)c2csc(S(N)(=O)=O)c2)CC1,62.4%
12,CN(Cc1ccncc1)C1CCC[C@@H]2CN(c3ncccn3)C[C@H]12 (stereo not given in full),-22.7%
13,Cc1nonc1NC(=O)C1SCCc2ccccc21 (stereo not given),-92.8%
14,Cc1cc(C)cc(CN2CCN(Cc3ccc4nonc4c3)CC2=O)c1,37.6%
15,Cc1n[nH]c(C)c1NC(=O)NCc1ccccn1,8.59%
16,N#Cc1cccc(OCCN2CCC(C(=O)N3CCOCC3)CC2)c1,55.4%
17,COc1cc(NC(=O)c2ccc(C)c(F)c2)c(C(=O)N(C)C)cc1OC,14%
18,CN1CC2(CCN(C(=O)Cn3ncc4ccccc4c3=O)CC2)OC1=O,36.3%
19,CCN1CCC(CC(=O)NCc2nc(C)cc(C)n2)CC1,69.9%
20,COc1cc(OC)c(C2SCC(=O)Nc3n[nH]cc32)cc1OC (stereo not given),26.8%
21,O=C(CN(CC(O)c1ccc(F)cc1)C1CC1)NCc1cccs1 (stereo not given),65.4%
22,Cc1ccc(CNc2ccc(N3CCC(CO)CC3)cn2)o1,14.1%
23,CCOC(=O)[C@@H]1[C@@H](c2ccccc2)CN2CCN(C(=O)C3CC3)C[C@H]12,12.4%
24,CCc1noc(CN(CC)C(=O)CC2C(=O)NCCN2CC(C)(C)C)n1 (stereo not given),13.7%
25,Cc1noc([C@@H]2C[C@@H]3CCN(CC4CCOCC4)C[C@H]3O2)n1,-23.4%
26,CNC(=O)c1ccc(CNC(=O)c2ccc(Cl)cc2F)cc1,-8.675%
27,Cc1nccn1-c1ccc(NC(=O)C2CCCN2Cc2ccoc2)cc1 (stereo not given),54.4%
28,COc1ccc(CN2CCO[C@H]3CN(C4CCCC4)CC[C@H]3C2=O)cc1,27.7%

row,Structure (SMILES),INHIBITION
1,O=C(C1=CCCCC1)N1CCC2(CC1)COC(COc1ccccn1)C2 (stereo not given),3.41%
2,COc1c(C2CCCN2Cc2noc(C)n2)c(C)nn1C (stereo not given),-40.2%
3,Cc1ccc(OCc2occc2C(=O)N2C[C@@H]3C(CN(C)C)[C@@H]3C2)cc1 (stereo not given in full),32.2%
4,CC1(C)[C@H](Cc2cc(CO)on2)C[C@@H]1N(CC1CC1)CC1CC1,27.2%
5,Cc1ccsc1CNCCCOc1ccccn1,-19.1%
6,CS(=O)(=O)c1cn[nH]c1C1CCCCN1C(=O)c1cnccn1 (stereo not given),-21.4%
7,Cn1cc(CCNC(=O)NCc2nnc3n2CCC3)cn1,59.7%
8,c1cnnc(N2CCCC2CNCc2cscn2)c1 (stereo not given),-56.1835%
9,Fc1ccc(CCC2CCCN(Cc3c[nH]cn3)C2)c(F)c1 (stereo not given),71.2%
10,Cc1cnn(CC(C)NCc2nc(-c3cccnc3)no2)c1 (stereo not given),15.1%
11,Cc1cc(NC(=O)CN2CCC(N3CCNC3=O)CC2)on1,-71.2%
12,CCn1ncc2c1CCCC2NCc1ccc(C)s1 (stereo not given),-21.9%
13,CN(C)S(=O)(=O)N1CCCC(c2nccnc2-c2cccc(Cl)c2)C1 (stereo not given),5.37%
14,CCOC(=O)[C@]12CCCN(Cc3nccs3)C[C@H]1CN(S(C)(=O)=O)C2,5.96%
15,COc1ccc(C(O)CNC(=O)NCc2nc(C)cs2)cc1 (stereo not given),9.14%
16,CN(C)CCN1CCCC12CCN(C(=O)c1cccn1C)CC2,20.5%
17,CN(C)S(=O)(=O)N1CCCC(c2cccc(Cc3ccccc3)n2)C1 (stereo not given),84%
18,Cc1cnn(CC(=O)N2CCC3(CCC(=O)N(C4CCCC4)C3)CC2)c1,39.1%
19,O=C1NCC2(CCCN(Cc3ccc(Cl)s3)C2)Oc2ccccc21 (stereo not given),43.7%
20,COc1ncccc1C(=O)N1CC[C@H]2C[C@@H](C)O[C@@H]2C1,-40.3%
21,CC(C)c1ccc2c(c1)CCCN2C(=O)CN(C)S(C)(=O)=O,48.3%
22,O=S(=O)(C1CC1)N1CC[C@H]2OCC[C@@]2(COc2ncccc2F)C1,-58.9%
23,CC(Nc1cccc2c1OCCO2)C(=O)Nc1cccc(C#N)c1 (stereo not given),8.12%
24,O=C(NCc1ccco1)c1nn(C2CCS(=O)(=O)C2)c2c1CCCC2 (stereo not given),-18.2%
25,c1ccc(COC[C@@H]2CCC[C@]23CN(Cc2nccs2)CCO3)nc1,74.2%
26,CC(C)(C)n1ncc2c(=O)n(CC(=O)NCc3ccccc3Cl)cnc21,71.4%
27,Cc1c(C(C)N)cnn1-c1cccc2ccccc12 (stereo not given),7.24%
